Where “and” joins values, the source holds several entries; their conditions need not be identical. Equal values may be shown once. Results filed as inconclusive are left out. Where a call stands in place of a potency, no number is given. Calls of active or inactive are those of the source. Calls follow the shape of the dose curve; as a rule, active = well fitted curve in the direction sought with a large enough effect; inconclusive = small, poorly fitted or top-dose-only effect, or another doubt; inactive = no such curve, though single readings can be large; an effect the other way counts as inactive or inconclusive.
assay: qHTS assay for cell viability of the p53RE-bla HCT-116 cell line (AID 743292); details: p53RE-bla HCT-116 viability, ATP luminescence, 16 h; series mostly up to 95 µM; also: nearly all actives have a fitted effect of over 55% in size
Procedure, shortened: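 In this qHTS counter-screen, metabolically competent p53RE-bla HCT-116 cells were counted via their ATP content. Compounds were applied for 16 h at 37 C and luciferase-coupled luminescence was measured.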
Potency is read from the fitted curve at half-maximal effect.

Question: With ClC(Cl)(Cl)Cl as the molecule, how does the Potency read?
Answer: Its Potency is “inactive”.

Question: For N#CN, which Potency is on record?
Answer: The Potency was “inactive”.

Question: For [O]=[Cr](=[O])([OH])[O][Cr](=[O])(=[O])[OH], which Potency is on record?
Answer: The Potency was 31.6 µM (active) and 25.1 µM (active) and 22.4 µM (active).

Question: For CC(C)Nc1ccc(Nc2ccccc2)cc1, which Potency is on record?
Answer: The Potency was “inactive”.

Question: For O=C/C=C/c1ccccc1, which Potency is on record?
Answer: Its Potency is “inactive”.

Question: Which Potency does the source give for C[CH2][Hg][S]c1ccccc1C(=O)O here?
Answer: Its Potency is 15.8 µM (active).

Question: With O=[N+]([O-])c1ccc(F)c([N+](=O)[O-])c1 as the molecule, how does the Potency read?
Answer: Its Potency is “inactive”.

Question: For ClC1C(Cl)C(Cl)C(Cl)C(Cl)C1Cl (stereo unspecified), which Potency is on record?
Answer: Its Potency is “inactive”.

Question: With C[C@H]1CCC[C@H](O)CCCCCc2cc(O)cc(O)c2C(=O)O1 as the molecule, how does the Potency read?
Answer: The Potency was “inactive”.

Question: Which Potency does the source give for O=c1[nH]c(=O)n(Cl)c(=O)n1Cl here?
Answer: Its Potency is “inactive”.

Question: For CCOC(=O)c1ccccc1C(=O)OCC, which Potency is on record?
Answer: Its Potency is “inactive”.

Question: Which Potency does the source give for O=C1C[C@@H]2OCC=C3CN4CC[C@]56c7ccccc7N1[C@H]5[C@H]2[C@H]3C[C@H]46 here?
Answer: The Potency was “inactive”.

Question: For C[C@]12CCC(=O)C[C@@H]1CC[C@@H]1[C@@H]2CC[C@]2(C)[C@@H](O)CC[C@@H]12, which Potency is on record?
Answer: The Potency was “inactive”.

Question: With Clc1ccccc1Cl as the molecule, how does the Potency read?
Answer: Its Potency is “inactive”.

Question: For ClCC1CO1 (stereo unspecified), which Potency is on record?
Answer: The Potency was “inactive”.

Question: With CC(C)CCON=O as the molecule, how does the Potency read?
Answer: Its Potency is “inactive”.

Question: With O=Cc1ccco1 as the molecule, how does the Potency read?
Answer: The Potency was “inactive”.

Question: For CCOP(=O)(OCC)O/C(=C/Cl)c1ccc(Cl)cc1Cl, which Potency is on record?
Answer: The Potency was “inactive”.

Question: Which Potency does the source give for Oc1cc(Cl)c(Cl)cc1Cl here?
Answer: The Potency was “inactive”.

assay: qHTS assay to identify small molecule inhibitors of chordoma cells - UCH-1 (AID 1259355); details: UCH-1 chordoma viability, CellTiter-Glo, 48 h, combination; series mostly up to 46.1 µM; also: nearly all actives have a fitted effect of over 55% in size
Procedure, shortened: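 Cells (800/well) were seeded and left overnight at 37 C, 5% CO2, then treated with drugs at 15 concentrations plus a combination mix of auranofin, camptothecin, doxorubicin, rubitecan and topotecan. Viability after 48hr was read by CellTiter-Glo luminescence.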

Question: Which Potency does the source give for C[N+]1([O-])[C@@H]2CC(OC(=O)[C@H](CO)c3ccccc3)C[C@H]1[C@@H]1O[C@@H]12 (stereo partly specified) here?
Answer: Its Potency is “inactive”.

Question: For O=C(OCCN1CCCCC1)C(O)(c1ccccc1)c1ccccc1, which Potency is on record?
Answer: Its Potency is “inactive”.

Question: For ClC(Cl)(Cl)Cl, which Potency is on record?
Answer: The Potency was “inactive”.

Question: With N#CN as the molecule, how does the Potency read?
Answer: The Potency was “inactive”.

Question: With Clc1ccc(C2(Cn3cncn3)OCCO2)c(Cl)c1 as the molecule, how does the Potency read?
Answer: Its Potency is “inactive”.

Question: Which Potency does the source give for C=CCC1(C(C)CCC)C(=O)N=C(S)NC1=O (stereo unspecified) here?
Answer: The Potency was “inactive”.

Question: With CCOc1ccc2c3c1O[C@H]1[C@@H](O)C=C[C@H]4[C@@H](C2)N(C)CC[C@@]341 as the molecule, how does the Potency read?
Answer: Its Potency is “inactive”.

Question: Which Potency does the source give for [O]=[Cr](=[O])([OH])[O][Cr](=[O])(=[O])[OH] here?
Answer: Its Potency is 2.24 µM (active) and 4.47 µM (active).

Question: With C[C@@H]([C@H](O)c1ccccc1)N(C)C as the molecule, how does the Potency read?
Answer: Its Potency is “inactive”.

Question: Which Potency does the source give for CC(C)Nc1ccc(Nc2ccccc2)cc1 here?
Answer: Its Potency is “inactive”.

Question: With C[C@]12CC[C@H](OS(=O)(=O)O)CC1=CC[C@@H]1[C@@H]2CC[C@]2(C)C(=O)CC[C@@H]12 as the molecule, how does the Potency read?
Answer: Its Potency is “inactive”.

Question: For O=C/C=C/c1ccccc1, which Potency is on record?
Answer: The Potency was “inactive”.

Question: For c1ccc2sc(SNC3CCCCC3)nc2c1, which Potency is on record?
Answer: Its Potency is “inactive”.

Question: For C[CH2][Hg][S]c1ccccc1C(=O)O, which Potency is on record?
Answer: Its Potency is 3.16 µM (active).

Question: Which Potency does the source give for O=[N+]([O-])c1ccc(F)c([N+](=O)[O-])c1 here?
Answer: Its Potency is “inactive”.

Question: With ClC1C(Cl)C(Cl)C(Cl)C(Cl)C1Cl (stereo unspecified) as the molecule, how does the Potency read?
Answer: Its Potency is “inactive”.

Question: For C[C@H]1CCC[C@H](O)CCCCCc2cc(O)cc(O)c2C(=O)O1, which Potency is on record?
Answer: Its Potency is “inactive”.

Question: Which Potency does the source give for O=c1[nH]c(=O)n(Cl)c(=O)n1Cl here?
Answer: The Potency was “inactive”.

Question: Which Potency does the source give for CCOC(=O)c1ccccc1C(=O)OCC here?
Answer: The Potency was “inactive”.

Question: For O=c1ccc2cc(O[C@@H]3O[C@H](CO)[C@@H](O)[C@H](O)[C@H]3O)c(O)cc2o1, which Potency is on record?
Answer: Its Potency is “inactive”.

Question: Which Potency does the source give for S=C(S)N1CCNCC1 here?
Answer: The Potency was “inactive”.

Question: With O=C1C[C@@H]2OCC=C3CN4CC[C@]56c7ccccc7N1[C@H]5[C@H]2[C@H]3C[C@H]46 as the molecule, how does the Potency read?
Answer: Its Potency is “inactive”.

Question: Which Potency does the source give for C[C@]12CCC(=O)C[C@@H]1CC[C@@H]1[C@@H]2CC[C@]2(C)[C@@H](O)CC[C@@H]12 here?
Answer: Its Potency is “inactive”.

Question: For C[N+]1(C)[C@@H]2CC[C@H]1CC(OC(=O)c1c[nH]c3ccccc13)C2 (stereo partly specified), which Potency is on record?
Answer: Its Potency is “inactive”.

Question: For Clc1ccccc1Cl, which Potency is on record?
Answer: The Potency was “inactive”.

Question: With COC1=CC=C2[C@H]3Cc4ccc(OC)c5c4[C@@]2(CCN3C)[C@H]1O5 as the molecule, how does the Potency read?
Answer: The Potency was “inactive”.

Question: With CCCCC[C@@H](O)C1C(=O)OC(C)[C@H](O)/C=C/C=C/C=C/C=C/C=C(\C)C(O)C(O)C(O)C[C@H](O)C[C@H](O)C[C@H](O)C[C@H](O)C[C@@H]1O (stereo partly specified) as the molecule, how does the Potency read?
Answer: The Potency was “inactive”.

Question: Which Potency does the source give for CC(Cc1ccccc1)NC=O (stereo unspecified) here?
Answer: The Potency was “inactive”.

Question: With O=C(CS(=O)C(c1ccccc1)c1ccccc1)NO (stereo unspecified) as the molecule, how does the Potency read?
Answer: Its Potency is “inactive”.

Question: For COC(COC(N)=O)C1=C(N2CC2)C(=O)C(C)=C(N2CC2)C1=O (stereo unspecified), which Potency is on record?
Answer: Its Potency is 2.24 µM (active).

Question: With ClCC1CO1 (stereo unspecified) as the molecule, how does the Potency read?
Answer: The Potency was “inactive”.

Question: With O=C1C[C@@H]2OCC=C3CN4CC[C@]56c7ccccc7N1[C@H]5[C@H]2[C@H]3C[C@H]46 (tested in a mixture with another compound) as the molecule, how does the Potency read?
Answer: The Potency was “inactive”.

Question: For CCON=O, which Potency is on record?
Answer: The Potency was “inactive”.

Question: With CC(C)CCON=O as the molecule, how does the Potency read?
Answer: Its Potency is “inactive”.

Question: For FC(F)OC(F)(F)C(F)Cl (stereo unspecified), which Potency is on record?
Answer: Its Potency is “inactive”.

Question: With O=Cc1ccco1 as the molecule, how does the Potency read?
Answer: The Potency was “inactive”.

Question: Which Potency does the source give for CCOP(=O)(OCC)O/C(=C/Cl)c1ccc(Cl)cc1Cl here?
Answer: The Potency was “inactive”.

Question: Which Potency does the source give for Oc1cc(Cl)c(Cl)cc1Cl here?
Answer: Its Potency is “inactive”.

assay: qHTS assay to identify small molecule inhibitors of chordoma cells - UCH-2 (AID 1259356); details: UCH-2 chordoma viability, CellTiter-Glo ATP luminescence, 48 h; series mostly up to 46.1 µM

Question: Which Potency does the source give for C[N+]1([O-])[C@@H]2CC(OC(=O)[C@H](CO)c3ccccc3)C[C@H]1[C@@H]1O[C@@H]12 (stereo partly specified) here?
Answer: Its Potency is “inactive”.

Question: For ClC(Cl)(Cl)Cl, which Potency is on record?
Answer: Its Potency is “inactive”.

Question: Which Potency does the source give for N#CN here?
Answer: Its Potency is “inactive”.

Question: With Clc1ccc(C2(Cn3cncn3)OCCO2)c(Cl)c1 as the molecule, how does the Potency read?
Answer: Its Potency is “inactive”.

Question: For C[C@@H]([C@H](O)c1ccccc1)N(C)C, which Potency is on record?
Answer: The Potency was “inactive”.

Question: Which Potency does the source give for CC(C)Nc1ccc(Nc2ccccc2)cc1 here?
Answer: The Potency was “inactive”.

Question: For O=C/C=C/c1ccccc1, which Potency is on record?
Answer: The Potency was “inactive”.

Question: For C[CH2][Hg][S]c1ccccc1C(=O)O, which Potency is on record?
Answer: Its Potency is 3.66 µM (active).

Question: Which Potency does the source give for O=[N+]([O-])c1ccc(F)c([N+](=O)[O-])c1 here?
Answer: Its Potency is “inactive”.

Question: For ClC1C(Cl)C(Cl)C(Cl)C(Cl)C1Cl (stereo unspecified), which Potency is on record?
Answer: Its Potency is “inactive”.

Question: Which Potency does the source give for C[C@H]1CCC[C@H](O)CCCCCc2cc(O)cc(O)c2C(=O)O1 here?
Answer: The Potency was “inactive”.

Question: For O=c1[nH]c(=O)n(Cl)c(=O)n1Cl, which Potency is on record?
Answer: The Potency was “inactive”.

Question: For C[C@]12CCC(=O)C[C@@H]1CC[C@@H]1[C@@H]2CC[C@]2(C)[C@@H](O)CC[C@@H]12, which Potency is on record?
Answer: The Potency was “inactive”.

Question: Which Potency does the source give for Clc1ccccc1Cl here?
Answer: The Potency was “inactive”.

Question: For ClCC1CO1 (stereo unspecified), which Potency is on record?
Answer: Its Potency is “inactive”.

Question: With CC(C)CCON=O as the molecule, how does the Potency read?
Answer: Its Potency is “inactive”.

Question: Which Potency does the source give for O=Cc1ccco1 here?
Answer: The Potency was “inactive”.

Question: With CCOP(=O)(OCC)O/C(=C/Cl)c1ccc(Cl)cc1Cl as the molecule, how does the Potency read?
Answer: Its Potency is “inactive”.

Question: Which Potency does the source give for Oc1cc(Cl)c(Cl)cc1Cl here?
Answer: Its Potency is “inactive”.
